Screening results: PubChem BioAssay, National Center for Advancing Translational Sciences (NCATS)
S-ASM inh: blocks human secretory acid sphingomyelinase; P17405; placental ASM, HMU-PC fluorogenic substrate, 60 min; Potency, µM (series often up to 57.5 µM), usual class: inhibitors; 0.006% of 340,000 active
Target sequence (P17405 47-631 limits assumed): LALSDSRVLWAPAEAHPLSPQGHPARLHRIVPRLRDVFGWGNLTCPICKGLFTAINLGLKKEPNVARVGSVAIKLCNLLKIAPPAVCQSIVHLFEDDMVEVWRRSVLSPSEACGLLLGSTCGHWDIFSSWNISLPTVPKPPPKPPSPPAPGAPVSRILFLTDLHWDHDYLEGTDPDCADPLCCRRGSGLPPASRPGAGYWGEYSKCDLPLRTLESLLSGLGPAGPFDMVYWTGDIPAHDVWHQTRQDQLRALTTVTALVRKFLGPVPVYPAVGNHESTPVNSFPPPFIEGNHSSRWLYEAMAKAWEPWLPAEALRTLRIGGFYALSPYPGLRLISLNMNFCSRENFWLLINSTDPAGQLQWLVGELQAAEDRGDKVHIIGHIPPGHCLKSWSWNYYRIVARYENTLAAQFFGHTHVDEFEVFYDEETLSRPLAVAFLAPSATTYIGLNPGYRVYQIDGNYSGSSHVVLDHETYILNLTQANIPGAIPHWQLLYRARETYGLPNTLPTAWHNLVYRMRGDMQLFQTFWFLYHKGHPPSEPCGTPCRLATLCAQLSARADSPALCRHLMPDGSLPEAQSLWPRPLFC
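Steps: dispense placental human ASM, pin compound, wait 10 min at room temperature, add HMU-PC0 substrate at 9 uM final, incubate 60 min at 37 °C, add stop solution raising pH to 10, read fluorescence.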
TDP1 block: blocks human tyrosyl-DNA phosphodiesterase 1; Q9NUW8; recombinant TDP1, AlphaScreen DNA substrate cleavage; Potency, µM (top dose mostly 130 µM), usual class: inhibitors; 0.28% of 350,000 active; AID 485290; note: nearly all actives have a fitted effect of over 40% in size
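Recombinant E. coli-expressed Tdp1 (1 nM) preincubated with compound 15 min at RT, then 5'-biotin/3'-phosphotyrosine-FITC DNA substrate (15 nM) added for 5 min. AlphaScreen beads (10 ug/ml) added, 10 min RT; tyrosine-FITC cleavage read as signal loss.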
Pin1 inh: human Pin1 inhibition; Pin1 FP peptide displacement, HiFluor488, 10 min; Potency, µM (series often up to 115 µM), actives largely listed as inhibitors; 0.009% of 390,000 active; AID 504891; active = well fitted inhibition curve with a large enough effect in the polarisation, with a control signal flat, not every such curve was filed as active; inconclusive = small, poorly fitted or top-dose-only effect, or effect the other way, or a change in a side signal; inactive = no such curve, though single readings can be large or run the other way; the % refers to the polarisation
Tb PFK block: T. brucei PFK enzyme inhibition; O15648; T. brucei PFK, ADP-Glo luminescence; Potency, µM (series often up to 57.5 µM), actives largely listed as inhibitors; 0.17% of 330,000 active; AID 485367; note: nearly all actives have a fitted effect of over 60% in size
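In TEA buffer at pH 8.0 with 5 mM MgCl2, enzyme (1.25 nM) converted F6P (0.5 mM) and ATP (0.1 mM) for 45 min at room temperature. ADP product was read by luciferase luminescence.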
PLK1 PBD block: blocks phosphopeptide binding to human PLK1 polo-box domain | P53350 | Potency, µM, actives largely listed as inhibitors | Plk1 PBD binding of FITC phosphopeptide, fluorescence polarization | 2.8% of 360,000 active; note: series mostly up to about 57 µM; nearly all actives have a fitted effect of over 65% in size
VDR inhibitor: inhibitors of human vitamin D receptor; 0.93% of 400,000 active; Potency, µM, usual class: inhibitors; P11473; AID 504847; VDR-SRC2-3 peptide fluorescence polarization, 2 h
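Measured by FP: displacement of SRC2-3 coactivator peptide from VDR by library compounds, following a two-hour ambient incubation.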
Numbers stand for hits; . = inactive; ? = inconclusive; / = no result given; ! = not active in a repeat; [ ] = another dose, or the depositor's remark. Compounds with a hit are over-represented: about 3.1% of the library has one in this group of screens. Unless noted, calls come from the whole dose curve; as a rule, active = well fitted curve in the direction sought with a large enough effect; inconclusive = small, poorly fitted or top-dose-only effect, or another doubt; inactive = no such curve, though single readings can be large; an effect the other way counts as inactive or inconclusive.

SMILES	S-ASM inh	TDP1 block	Pin1 inh	Tb PFK block	PLK1 PBD block	VDR inhibitor
CC1=CSC2=NS(=O)(=O)CCN12	.	/	.	.	24µM	.
CC(=O)N1c2ccc(S(=O)(=O)N3CCC(C(=O)Nc4cccc(C(F)(F)F)c4)CC3)cc2CC1C (stereo not drawn)	.	.	.	.	26.7µM	.
Cc1noc(C)c1S(=O)(=O)N1CCc2nc(-c3ccccc3)c3c(c2C1)CO[C@@H](C)C3	/	.[12.3 µM]	/	/	/	/
COc1ccc(/C(N)=N/OC(=O)CCCN2C(=O)c3ccccc3C2=O)cc1OC	.	.	.	.	24µM	?
CCOc1ccc(CCNC(=O)CCN2N=C(c3ccc(OC)cc3)CCC2=O)cc1OCC	/	.	.	/	/	.
Cc1ccc2c(c1)-c1nc(-c3ccc4c(c3)NC(=O)CO4)cc(-c3ccc(F)cc3)c1CO2	/	.	.	/	/	.
Cc1ccc(S(=O)(=O)/N=C2\C=C(NS(=O)(=O)c3ccccc3)C(=O)c3ccccc32)cc1	.	/	.	/	15µM	?
COc1ccc(-c2nc(-c3ccccc3)c(Nc3c(C)cccc3C)o2)cc1	/	.	/	/	/	.
CC(C)Cc1ccc(CC(=O)O)cc1	/	.	/	/	/	.
CCOCCCn1c(=NC(=O)c2cccnc2)c(C(=O)OCC)cc2c(=O)n3ccccc3nc21	.	.	.	.	19µM!	?
COC(=O)c1c(-c2ccccc2)csc1N	.	.	.	/	10.6µM	.
Cc1cc(C)cc(N(CC(=O)O)S(=O)(=O)c2c(C)noc2C)c1	.	.	.	.	.	.
COc1ccc(N2CCN(CC(=O)NCc3ccc(Cl)cc3)CC2)cc1	.	.	.	.	15µM	.
O=C(c1csnn1)N1CCC[C@@]2(CCN(c3ccncc3)C2)C1	/	/	/	/	/	71µM
CCc1ccc(C2CC(c3ccc(C)cc3)n3nc(N)nc3N2)cc1 (stereo not drawn)	.	/	.	/	24µM	?
CCCN(CCC)S(=O)(=O)c1ccc(C(=O)OCCN2C(=O)c3cccc4c(N5CCOCC5)ccc(c34)C2=O)cc1	.	.	/	.	15µM	.
CCOCc1[nH]c(=S)[nH]c(=O)c1Cc1ccc(OCC)cc1	.	.	.	.	26.7µM	.
CCOC(=O)c1scc(-c2ccccc2)c1S(=O)(=O)N1CCN(c2ccccc2OC)CC1	/	.	.	/	/	.
CS(=O)(=O)Nc1nnc(C2CCCC2)s1	.	.	.	.	18.9µM	.
CC(=O)Nc1ccc2c(c1)c1ccccc1n2C(C)=O	/	.	.	.	.	?
CC(C)(C)S(=O)(=O)/C(C#N)=N/Nc1ccc(S(C)(=O)=O)cc1	.	.	.	.	21µM	.
COc1cc(NS(=O)(=O)c2ccc(Nc3nc(-c4ccccn4)cs3)cc2)nc(OC)n1	.	.	.	.	.	.
O=C(O)C1C2C=CC(C2)C1C(=O)NCc1cccs1 (stereo not drawn)	.	44.7µM	.	?	.	.
c1ccc(Nc2ncnc3ccc(-c4ccoc4)cc23)cc1	/	/	/	/	/	32µM
COc1ccc(NC2=C(Cl)C(=O)N(CCc3ccccc3)C2=O)cc1	.	.	.	.	9.47µM	?
SMILES	S-ASM inh	TDP1 block	Pin1 inh	Tb PFK block	PLK1 PBD block	VDR inhibitor
O=C(Nc1cccc(-c2nc3ccccc3c(=O)o2)c1)c1ccccc1	.	.	.	.	21µM	.
N#Cc1cccc(-c2nc3cnc(N4CCOCC4)nc3n(C[C@H]3CCCO3)c2=O)c1	/	/	/	/	/	.
O=C(CSc1ccc(Cl)cc1)Nn1cnnc1	.	.	.	.	11µM	71µM
Cc1cc(C)c(S(=O)(=O)NCC(c2cccs2)S(=O)(=O)c2ccccc2)c(C)c1 (stereo not drawn)	/	.	.	/	/	.
CCc1ccc(/C=C2\SC(=S)N(CCCC(=O)Nc3ccccc3C(=O)O)C2=O)cc1	.	.	/	.	21µM	?
O=C(O)c1ccc2c3c(cccc13)C(=O)N(c1ccccc1)C2=O	.	/	.	.	?	.
Cc1nn(-c2nc(-c3ccc(F)cc3)cc(C(F)(F)F)n2)c(C)c1Br	/	.	.	/	/	.
CCC(C)CCCCCCCCCCC(=O)O (stereo not drawn)	.	/	?	/	21.2µM	?
O=C(NNc1cc(Cl)ccc1Cl)C1CCC1	.	.	.	.	26.7µM	?
O=C(c1cccc(Cl)c1Cl)N(Cc1ccco1)Cc1cccs1	/	.	.	/	/	79.4µM
Cc1cc(=O)nc2c3ccccc3n(C(C)C(=O)NCCC(C)C)n12 (stereo not drawn)	.	/	.	.	27µM	.
COc1ccc(CNc2oc(/C=C/c3cc(OC)c(OC)c(OC)c3)nc2C#N)cc1	/	.	?	/	/	.
Cc1c(C(=O)NCCc2ccc(Cl)cc2)cccc1-n1cnc2cccnc21	/	.	.	/	/	.
COCc1nnc(NC(=O)c2cc(Cl)ccc2OC)s1	.	.	.	.	29.9µM	.
CCCCN1C(=O)C2ON(c3ccccc3C)C(c3ccco3)C2C1=O (stereo not drawn)	.	.	?	.	.	.
CC(C)CSc1n[nH]c(=S)s1	.	.	.	.	7.5µM	.
CC(C)CS(=O)(=O)c1oc(-c2ccc(F)cc2)nc1S(=O)(=O)c1ccccc1	/	.	/	/	/	?
COC(=O)C1=C(O)/C(=C\c2ccc(OCC(=O)Nc3ccc(OC)cc3)cc2)N=C1C	.	.	.	.	.	.
COc1ccc(NC(=O)CSc2nnc(C3CC3)n2C)cc1	.	.	.	.	23.8µM	28.2µM
COc1ccc(NC(=S)Nc2ccc3cn[nH]c3c2)cc1	.	.	.	.	?	.
COc1ccc2c(c1)CCC1(C)CC(=O)C(Br)=C21 (stereo not drawn)	/	/	/	/	.	/
Cc1ccccc1N1C(S)=C(C#N)C(=O)NC1c1cccs1 (stereo not drawn)	.	.	.	.	?	22µM
CCSc1nnc(NC(=O)C2CC=CCC2C(=O)O)s1 (stereo not drawn)	.	56.2µM	.	.	.	.
COc1ccc([C@H]2OCC3C2CO[C@@H]3c2ccc(OC)c(OC)c2)cc1OC (stereo partly drawn)	/	.	/	/	/	.
O=C(O)C(c1ccccc1)N1C(=O)/C(=C/c2cccs2)SC1=S (stereo not drawn)	.	.	.	.	?	.
COc1ccc(C2=CC(c3cc(OC)c(OC)c(OC)c3)NC(=S)N2)cc1 (stereo not drawn)	.	.	?	.	11.9µM	.
